Reference: PubChem BioAssay (NCATS)
Results filed as inconclusive are left out. Calls of active or inactive are those of the source. Unless noted, the call rests on the fitted dose curve; in most records, active means well fitted curve in either direction with a large enough effect (not every such curve was filed as active); inconclusive means small, poorly fitted or top-dose-only effect, or another doubt; inactive means flat fitted curve, though single readings scatter.

Legend:
[1] = target: Lysosomal acid glucosylceramidase (Homo sapiens) (UniProt P04062); test: Glucocerebrosidase-p2 (AID 348; in the data active means potency below about 10 µM; further: potency means the concentration at half of the fitted maximal effect); conditions: purified GBA, blue fluorogenic substrate, 40 min
How it was run: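 Normal human glucocerebrosidase (0.2 nM) with blue fluorogenic substrate (80 uM final) in citrate/phosphate pH 5.9 with 10mM sodium taurocholate, 0.01% tween-20; 40 min RT, NaOH/glycine stop; fluorescence Ex 365/Em 440; AC50 from a titration from 0.6 nM upwards.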

[2] = AP1 Signaling Pathway (AID 357); conditions: ME-180 AP-1-bla reporter, EGF-induced, beta-lactamase ratio, 5 h; at 7.69 µM (top of the series) unless noted;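 further: ME-180 reporter cells stimulated with EGF at its EC50 level; on the % scale 0 is the no-effect control and ±100 the full control effect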
How it was run: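 Beta-lactamase reporter under AP-1 response element, ME-180 background. Stimulus: EC50 EGF. Compound exposure 5 h, 37 °C. Detection: CCF4, 2.5 h RT, 460/530 nm. Values: AC50 from titration.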

[3] = target: Cytochrome P450 1A2 (Homo sapiens) (UniProt P05177); test: p450-cyp1a2 (AID 410; calls by dose curve;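 further: -100% = full effect of reference inhibitor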); conditions: recombinant CYP1A2, luciferin-ME demethylation, luminescence; series mostly up to 57 µM
How it was run: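 Luminescent demethylation readout: Luciferin-ME (100uM, equal to Km) turned over by 20nM CYP1A2 for 60 min at room temperature after NADPH regeneration addition, following 10 min compound preincubation. Normalization used 57 uM furafylline as full inhibition.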

[4] = NFAT Signaling Pathway (AID 444); conditions: Jurkat NFAT-bla M1, carbachol, beta-lactamase ratio, 5 h; at 7.69 µM (top of the series) unless noted;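 further: carbachol stimulus at about its EC50 of 1 µM final; on the % scale 0 is the no-effect control and ±100 the full control effect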
How it was run: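 Jurkat cells carrying an NFAT-driven β-lactamase reporter and co-transfected muscarinic M1 receptor were treated with compound plus carbachol (1 uM final, an EC50 level) for 5 h at 37 °C. CCF4 loading followed for 1 h at RT; 460/530 nm ratio gave %activity.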

[5] = Stat Signaling Pathway (AID 446); conditions: ME-180 (cervical carcinoma) SIE beta-lactamase reporter, IL-6 stimulated, 5 h; at 7.69 µM (top of the series) unless noted;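 further: ME-180 cervical cancer cells given 40 pM IL-6 alongside compound; SIE-controlled beta-lactamase reporter measured as 460/530 nm FRET emission ratio; on the % scale 0 is the no-effect control and ±100 the full control effect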
How it was run: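 FRET read-out (405 nm excitation, 460/530 nm emission) of a beta-lactamase reporter under a STAT-inducible element in ME-180 cervical carcinoma cells. Cells with compound receive 40 pM IL-6 for 5 h. Values are normalised to AC90 stimulation and AC90 JAK-inhibitor controls.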

[6] = target: Glucocorticoid receptor (Homo sapiens) (UniProt P04150); test: GR-EFC Redistribution (AID 451; calls by dose curve; further: potency means the concentration at half of the fitted maximal effect); conditions: CHO-K1 GR-EFC translocation, beta-gal luminescence, 2 h
How it was run: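 CHO-K1 cells stably expressing nuclear-localized β-gal enzyme acceptor and GR fused C-terminally to the enzyme donor fragment; ligand-driven nuclear translocation restores β-gal by complementation. Compounds titrated up to 46 uM final, 2 h at 37 °C; luminescence read.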

[7] = target: Mitogen-activated protein kinase 10 (Mus musculus) (UniProt Q61831); test: JNK3 AlphaScreen Assay (AID 530); conditions: JNK3 lysate, c-Jun phosphorylation; series mostly up to 57.1 µM;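 further: kinase came from lysate of stimulated human HepG2 cells; signal reports phosphorylation of biotinylated GST-cJun 1-79 at Ser73 with 10 µM ATP; on the % scale 0 is the no-effect control and ±100 the full control effect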
How it was run: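 Phosphorylation of biotinylated GST-cJun(1-79) at Ser73 is measured by AlphaScreen proximity luminescence. Enzyme is JNK3 in HepG2 lysates activated with interleukin-1beta and tumor necrosis factor alpha; ATP is 10 uM final.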

[8] = target: 3',5'-cyclic-AMP phosphodiesterase 4B (Homo sapiens) (UniProt Q07343); test: qHTS Assay for Inhibitors of PDE-IV (AID 607; active means well fitted activation curve with a large enough effect in the main read-out, with a control signal flat, not every such curve was filed as active; further: % of control where 0% means no effect); conditions: HEK293 ACTOne CNG channel cells, membrane potential fluorescence; series mostly up to 22.9 µM
How it was run: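 Cell-based read-out of cAMP via a modified cyclic nucleotide-gated channel and membrane potential dye (535/590 nm) in HEK293 cells expressing PDE4 endogenously. Compounds tested up to 22.9 uM final; 100 uM RO 20-1724 reference.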

[9] = qHTS Assay for Lipid Storage Modulators (AID 1519; calls by dose curve); conditions: Drosophila S3 cells, BODIPY lipid droplet/cell ratio, laser cytometry, cells loaded with oleic acid; for activity change, negative = inhibition: at 57.5 µM (top of the series)
How it was run: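 Cells seeded at 5,000 per well were treated with compounds over a concentration series and loaded with oleic acid (400 uM, as added). Lipid droplet fluorescence (488 nm excitation, 500-530 nm channel) was read by laser-scanning cytometry and normalized to 20 uM Triacsin C.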

[10] = Primary qHTS for small molecule stabilizers of the endoplasmic reticulum resident proteome: Secreted ER Calcium Modulated Protein (SERCaMP) assay (AID 1508630; active means well fitted curve in the direction sought with a large enough effect; an effect the other way counts as inactive or inconclusive; further: on the % scale 0 is the no-effect control and ±100 the full control effect); conditions: SH-SY5Y GLuc-SERCaMP (Gaussia luciferase released on ER calcium loss) secretion, thapsigargin, luminescence; series mostly up to 38.4 µM
How it was run: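 The SH-SY5Y reporter protocol was run at 3 concentrations up to 38.3 uM (primary) or 11 concentrations (follow-up): 16 h compound, 100 nM thapsigargin for 4 h, then extracellular luciferase luminescence.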

[11] = target: Cytochrome P450 3A4 (Homo sapiens) (UniProt P08684); test: qHTS Assay for Inhibitors and Substrates of Cytochrome P450 3A4 (AID 884; active means well fitted curve in the direction sought with a large enough effect; an effect the other way counts as inactive or inconclusive; further: on the % scale 0 is the no-effect control and ±100 the full control effect; nearly all actives have a fitted effect of over 50% in size); conditions: recombinant CYP3A4, Luciferin-PPXE luminescence; series mostly up to 57.1 µM
How it was run: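 Luminescent readout of luciferin produced by CYP3A4 (20 nM) dealkylation of Luciferin-PPXE, 25 uM (its KM). NADPH-driven reaction ran 60 min at RT after 10 min compound preincubation; data scaled to 57 uM ketoconazole as 100% inhibition.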

[12] = target: Cytochrome P450 3A4 (Homo sapiens) (UniProt P08684); test: qHTS Assay for Activators of Cytochrome P450 3A4 (AID 885; active means well fitted curve in the direction sought with a large enough effect; an effect the other way counts as inactive or inconclusive; further: potency means the concentration at half of the fitted maximal effect; nearly all actives have a fitted effect of over 65% in size); conditions: recombinant CYP3A4, Luciferin-PPXE luminescence, 60 min; series mostly up to 57.1 µM
How it was run: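 Luminescent readout of luciferin formed from 25 uM Luciferin-PPXE (KM level) by 20 nM CYP3A4 in 200 mM KPO4, with 60 min NADPH-driven reaction at room temperature after 10 min compound exposure. Ketoconazole (57 uM) defined 100% inhibition.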

[13] = target: Cytochrome P450 2D6 (Homo sapiens) (UniProt P10635); test: qHTS Assay for Inhibitors and Substrates of Cytochrome P450 2D6 (AID 891; active means well fitted curve in the direction sought with a large enough effect; an effect the other way counts as inactive or inconclusive; further: potency means the concentration at half of the fitted maximal effect; nearly all actives have a fitted effect of over 60% in size); conditions: recombinant CYP2D6, luciferin-ME EGE luminescence; series mostly up to 57.1 µM
How it was run: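 Luminescent read-out of luciferin formed by 5 nM human CYP2D6 demethylating 30 uM Luciferin-ME EGE (Km level) over 60 min at room temperature after NADPH regeneration addition. Data normalized to full inhibition by 1.43 uM quinidine.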

[14] = measured here: cell count channel max response
[15] = measured here: lipid channel max response

Cytochrome P450 1A2 (Homo sapiens), sequence (P05177 whole entry, looked up): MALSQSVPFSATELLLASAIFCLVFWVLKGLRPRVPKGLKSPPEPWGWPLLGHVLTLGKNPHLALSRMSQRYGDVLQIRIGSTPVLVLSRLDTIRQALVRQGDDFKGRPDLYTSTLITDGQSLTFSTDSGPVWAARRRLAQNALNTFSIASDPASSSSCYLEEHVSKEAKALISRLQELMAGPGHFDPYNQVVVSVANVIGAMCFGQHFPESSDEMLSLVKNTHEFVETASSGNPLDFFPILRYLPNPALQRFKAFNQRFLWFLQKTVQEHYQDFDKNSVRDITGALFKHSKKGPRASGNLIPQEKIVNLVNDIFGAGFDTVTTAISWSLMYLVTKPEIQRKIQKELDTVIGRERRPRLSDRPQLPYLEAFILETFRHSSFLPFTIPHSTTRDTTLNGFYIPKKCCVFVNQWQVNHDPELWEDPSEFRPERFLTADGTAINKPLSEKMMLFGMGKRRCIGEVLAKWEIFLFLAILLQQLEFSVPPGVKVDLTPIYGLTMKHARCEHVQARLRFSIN
Lysosomal acid glucosylceramidase (Homo sapiens), sequence (P04062 whole entry, looked up): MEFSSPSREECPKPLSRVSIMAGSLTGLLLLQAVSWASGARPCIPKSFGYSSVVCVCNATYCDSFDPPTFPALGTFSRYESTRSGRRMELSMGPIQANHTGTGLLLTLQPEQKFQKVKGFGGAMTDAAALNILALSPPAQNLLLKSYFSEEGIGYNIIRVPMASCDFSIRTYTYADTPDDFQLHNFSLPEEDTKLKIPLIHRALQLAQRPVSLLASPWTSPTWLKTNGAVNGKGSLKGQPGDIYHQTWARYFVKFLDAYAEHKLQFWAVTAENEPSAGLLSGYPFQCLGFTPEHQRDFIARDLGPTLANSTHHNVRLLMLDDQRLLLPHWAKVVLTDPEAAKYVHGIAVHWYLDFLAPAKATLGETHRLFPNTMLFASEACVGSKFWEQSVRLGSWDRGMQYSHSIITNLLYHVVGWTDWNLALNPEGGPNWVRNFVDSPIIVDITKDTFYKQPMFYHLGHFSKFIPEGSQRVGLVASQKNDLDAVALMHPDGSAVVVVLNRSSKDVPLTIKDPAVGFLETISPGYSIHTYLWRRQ
Glucocorticoid receptor (Homo sapiens), sequence (P04150 whole entry, looked up, the tested form may be a part): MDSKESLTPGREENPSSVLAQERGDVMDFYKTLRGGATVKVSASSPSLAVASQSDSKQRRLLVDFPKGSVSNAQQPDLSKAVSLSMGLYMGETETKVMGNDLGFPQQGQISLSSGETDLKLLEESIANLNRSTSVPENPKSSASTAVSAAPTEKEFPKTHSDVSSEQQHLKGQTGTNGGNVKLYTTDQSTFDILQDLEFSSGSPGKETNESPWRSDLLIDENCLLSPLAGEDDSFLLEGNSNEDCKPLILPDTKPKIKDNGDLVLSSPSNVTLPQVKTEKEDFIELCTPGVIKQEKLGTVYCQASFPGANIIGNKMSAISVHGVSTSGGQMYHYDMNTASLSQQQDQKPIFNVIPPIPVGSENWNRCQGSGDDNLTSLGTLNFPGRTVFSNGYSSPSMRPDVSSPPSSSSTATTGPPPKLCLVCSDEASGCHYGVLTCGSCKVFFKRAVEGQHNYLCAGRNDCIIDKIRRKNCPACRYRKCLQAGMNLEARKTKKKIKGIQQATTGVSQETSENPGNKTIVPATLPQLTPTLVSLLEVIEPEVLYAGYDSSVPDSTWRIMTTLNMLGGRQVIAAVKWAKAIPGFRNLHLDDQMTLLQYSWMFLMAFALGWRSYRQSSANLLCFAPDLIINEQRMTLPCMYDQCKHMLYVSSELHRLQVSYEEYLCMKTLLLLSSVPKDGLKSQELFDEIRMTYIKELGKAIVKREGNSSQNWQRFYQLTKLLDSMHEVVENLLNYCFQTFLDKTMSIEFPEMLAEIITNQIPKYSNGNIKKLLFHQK
3',5'-cyclic-AMP phosphodiesterase 4B (Homo sapiens), sequence (Q07343 whole entry, looked up): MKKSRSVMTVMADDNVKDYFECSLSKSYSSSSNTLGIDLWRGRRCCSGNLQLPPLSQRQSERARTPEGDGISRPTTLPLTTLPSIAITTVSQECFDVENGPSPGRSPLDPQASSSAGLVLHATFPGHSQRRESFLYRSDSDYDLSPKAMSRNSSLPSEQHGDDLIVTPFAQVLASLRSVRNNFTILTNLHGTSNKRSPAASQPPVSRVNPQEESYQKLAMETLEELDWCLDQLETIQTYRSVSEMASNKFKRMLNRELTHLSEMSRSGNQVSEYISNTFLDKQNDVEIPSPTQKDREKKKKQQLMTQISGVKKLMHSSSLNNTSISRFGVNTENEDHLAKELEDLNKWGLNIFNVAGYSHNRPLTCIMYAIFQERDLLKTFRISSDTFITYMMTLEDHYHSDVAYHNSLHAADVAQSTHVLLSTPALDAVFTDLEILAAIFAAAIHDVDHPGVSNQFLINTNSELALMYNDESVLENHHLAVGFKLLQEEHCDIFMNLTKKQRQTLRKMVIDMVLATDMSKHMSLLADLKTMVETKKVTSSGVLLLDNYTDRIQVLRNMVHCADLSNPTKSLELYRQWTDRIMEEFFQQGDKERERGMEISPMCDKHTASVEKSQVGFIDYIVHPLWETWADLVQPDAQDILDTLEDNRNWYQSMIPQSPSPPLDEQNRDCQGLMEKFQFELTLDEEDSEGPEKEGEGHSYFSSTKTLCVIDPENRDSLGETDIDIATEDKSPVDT
Cytochrome P450 3A4 (Homo sapiens), sequence (P08684 whole entry, looked up): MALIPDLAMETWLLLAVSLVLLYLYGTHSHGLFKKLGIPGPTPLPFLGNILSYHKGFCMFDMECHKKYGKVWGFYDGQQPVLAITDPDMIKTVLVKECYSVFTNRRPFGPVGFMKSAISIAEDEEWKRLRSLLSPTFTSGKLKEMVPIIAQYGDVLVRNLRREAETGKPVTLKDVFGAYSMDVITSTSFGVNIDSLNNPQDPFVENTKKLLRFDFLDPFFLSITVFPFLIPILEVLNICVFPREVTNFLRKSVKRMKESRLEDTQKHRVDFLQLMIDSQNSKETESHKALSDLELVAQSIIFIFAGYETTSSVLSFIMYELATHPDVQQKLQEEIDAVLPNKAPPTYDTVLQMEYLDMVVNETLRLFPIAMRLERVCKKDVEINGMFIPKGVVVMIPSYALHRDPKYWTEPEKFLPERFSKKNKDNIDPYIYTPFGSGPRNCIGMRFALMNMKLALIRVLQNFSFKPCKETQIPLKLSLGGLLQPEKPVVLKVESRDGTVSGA
Cytochrome P450 2D6 (Homo sapiens), sequence (P10635 whole entry, looked up): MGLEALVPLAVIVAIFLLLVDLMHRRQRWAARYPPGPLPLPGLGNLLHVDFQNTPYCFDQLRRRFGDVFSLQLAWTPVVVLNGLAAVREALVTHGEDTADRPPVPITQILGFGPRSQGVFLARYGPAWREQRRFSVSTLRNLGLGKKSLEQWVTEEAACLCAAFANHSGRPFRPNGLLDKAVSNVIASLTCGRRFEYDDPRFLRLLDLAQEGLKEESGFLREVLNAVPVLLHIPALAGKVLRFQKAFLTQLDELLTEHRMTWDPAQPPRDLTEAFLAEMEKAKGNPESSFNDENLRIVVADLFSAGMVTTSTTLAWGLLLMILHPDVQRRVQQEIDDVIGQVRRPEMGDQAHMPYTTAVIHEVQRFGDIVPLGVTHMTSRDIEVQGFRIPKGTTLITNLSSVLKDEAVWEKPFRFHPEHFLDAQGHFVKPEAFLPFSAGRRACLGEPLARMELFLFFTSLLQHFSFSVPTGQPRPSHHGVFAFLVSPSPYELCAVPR

CC(=O)N1CCC2(CCN(Cc3nccs3)CC2)CC1
5.77%: max response [9, 15]
3.24%: max response [9, 14]
inactive: Potency [1] > 11.4 µM | activity change, negative = inhibition [2] 3.58% | Potency [3] | activity change, negative = inhibition [4] -2.08% | activity, negative = inhibition [5] 17% | Potency [6] > 46 µM | outcome [7] | Potency [8] | activity change, negative = inhibition [9] -0.294% | Potency [10]

COCC(=O)N1CCC2(CC1)CCN(C(=O)Nc1cccc(F)c1)CC2
inactive: Potency [1] > 11.4 µM | activity change, negative = inhibition [2] 5.9% | Potency [3] | activity change, negative = inhibition [4] 3.94% | activity, negative = inhibition [5] -5.26% | Potency [6] > 46 µM | outcome [7] | Potency [8] | activity change, negative = inhibition [9] 0.649% | Potency [10]
10.1%: max response [9, 14]
10.7%: max response [9, 15]

COc1ccc(NC(=O)N2CC3(CCN(C(=O)c4ccco4)CC3)C2)cc1
inactive: Potency [1] > 11.4 µM | activity change, negative = inhibition [2] -4.09% | Potency [3] | activity change, negative = inhibition [4] 3.69% | activity, negative = inhibition [5] -3.56% | Potency [6] > 46 µM | outcome [7] | Potency [8] | activity change, negative = inhibition [9] 5.26% | Potency [10]
8.8%: max response [9, 15]
0.813%: max response [9, 14]

O=C(c1csnn1)N1CCC2(CC1)CN(c1ccncc1)C2
4.32%: max response [9, 14]
5.47%: max response [9, 15]
inactive: Potency [1] > 11.4 µM | activity change, negative = inhibition [2] -12.4% | Potency [3] | activity change, negative = inhibition [4] -12.8% | activity, negative = inhibition [5] -7.18% | Potency [6] > 46 µM | outcome [7] | Potency [8] | activity change, negative = inhibition [9] 0.619% | Potency [10]

Cn1cccc1C(=O)N1CCC2(CC1)CN(C(=O)Nc1ccccc1)C2
inactive: Potency [1] > 11.4 µM | activity change, negative = inhibition [2] -4.26% | Potency [3] | activity change, negative = inhibition [4] 8.61% | activity, negative = inhibition [5] -5.03% | Potency [6] > 46 µM | outcome [7] | Potency [8] | activity change, negative = inhibition [9] 5.97% | Potency [10]
8.17%: max response [9, 14]
14.5%: max response [9, 15]

CS(=O)(=O)N1CCC2(CCN(C(=O)Nc3cccc(F)c3)CC2)CC1
11.5%: max response [9, 15]
inactive: Potency [1] > 11.4 µM | activity change, negative = inhibition [2] -2.81% | Potency [3] | activity change, negative = inhibition [4] 8.92% | activity, negative = inhibition [5] -6.54% | Potency [6] > 46 µM | outcome [7] | Potency [8] | activity change, negative = inhibition [9] 4.55% | Potency [10]
4.7%: max response [9, 14]

CS(=O)(=O)N1CCC2(CCN(C(c3ccccc3)c3ccccc3)CC2)CC1
0.776%: max response [9, 15]
-0.926%: max response [9, 14]
active: Potency [12] 12.6 µM | Potency [13] 3.16 µM
inactive: Potency [1] > 11.4 µM | activity change, negative = inhibition [2] -4.08% | Potency [3] | activity change, negative = inhibition [4] -8.24% | activity, negative = inhibition [5] 3.12% | Potency [6] > 46 µM | outcome [7] | Potency [8] | Potency [11] | activity change, negative = inhibition [9] 0.47% | Potency [10]
